Assay [1] deals with Plasmodium falciparum Sir2 (PF13_0152, Sir2A). Description: pfSir2 binders on small-molecule microarrays, primary screen, biochemical, small-molecule microarray, 635 nm fluorescence (AID 1098).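 Also: score merges spot fluorescence intensity with its signal-to-noise ratio.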 Conditions: small-molecule microarray binding, fluorescence 635 nm; higher = more signal.
Assay [2] can be described thus: small-molecule microarray binders of probe aDKK1, primary screen, biochemical, biotinylated probe, 635/667 nm fluorescence (AID 1099).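 Also: score merges 667nm spot fluorescence with signal to noise across triplicate slides; reference of the scale not given here.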 Conditions: higher = more signal.
Assay [3] is described as follows: small-molecule microarray binders of probe aCHRDL2, primary screen, biochemical, biotinylated probe, 635/667 nm fluorescence (AID 1100). Conditions: higher = more signal.
A short description of assay [4]: splicing luciferase reporter signal modulators, primary screen, spliceosome inhibition project, cell-based, HEK293, splice +/- reporter (AID 1101).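 Also: HEK293 cells carrying a splicing-competent luciferase reporter gene; test concentration not given here.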 To be noted: luminescence, 24 h, higher = more signal, called active from +8 up or from −8 down.
For assay [5], the target named is Fibroblast growth factor 10 (Homo sapiens) (UniProt O15520). Briefly: FGF10 binders on small-molecule microarrays, primary screen, biochemical, small-molecule microarray, 635 nm fluorescence (AID 1102). To be noted: FGF10 binding, fluorescence 635 nm, higher = more signal.
Fibroblast growth factor 10 (Homo sapiens), sequence (O15520 whole entry, looked up): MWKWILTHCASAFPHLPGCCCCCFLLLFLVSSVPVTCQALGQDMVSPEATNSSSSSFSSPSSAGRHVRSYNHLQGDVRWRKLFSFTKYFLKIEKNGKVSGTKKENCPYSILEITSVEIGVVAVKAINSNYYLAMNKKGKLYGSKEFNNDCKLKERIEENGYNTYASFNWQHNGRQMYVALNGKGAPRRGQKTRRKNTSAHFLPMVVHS
Assay [6] deals with glycogen synthase kinase-3 (GSK3A per assay name; protocol says GSK3B). Briefly: GSK3 binders on small-molecule microarrays, primary screen, biochemical, small-molecule microarray, 635 nm fluorescence, GSK3A (AID 1103). Also: the record names both GSK3A and GSK3B. To be noted: small-molecule microarray binding, fluorescence 635 nm; higher = more signal.
Assay [7] deals with Epidermal growth factor receptor (Homo sapiens) (UniProt P00533). Description: EGFR binders on small-molecule microarrays, primary screen, biochemical, small-molecule microarray, 635 nm fluorescence (AID 1104).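 Also: score merges 667 nm emission intensity with spot signal to noise over triplicate slides.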 Conditions: EGFR binding, higher = more signal.
Epidermal growth factor receptor (Homo sapiens), sequence (P00533 whole entry, looked up): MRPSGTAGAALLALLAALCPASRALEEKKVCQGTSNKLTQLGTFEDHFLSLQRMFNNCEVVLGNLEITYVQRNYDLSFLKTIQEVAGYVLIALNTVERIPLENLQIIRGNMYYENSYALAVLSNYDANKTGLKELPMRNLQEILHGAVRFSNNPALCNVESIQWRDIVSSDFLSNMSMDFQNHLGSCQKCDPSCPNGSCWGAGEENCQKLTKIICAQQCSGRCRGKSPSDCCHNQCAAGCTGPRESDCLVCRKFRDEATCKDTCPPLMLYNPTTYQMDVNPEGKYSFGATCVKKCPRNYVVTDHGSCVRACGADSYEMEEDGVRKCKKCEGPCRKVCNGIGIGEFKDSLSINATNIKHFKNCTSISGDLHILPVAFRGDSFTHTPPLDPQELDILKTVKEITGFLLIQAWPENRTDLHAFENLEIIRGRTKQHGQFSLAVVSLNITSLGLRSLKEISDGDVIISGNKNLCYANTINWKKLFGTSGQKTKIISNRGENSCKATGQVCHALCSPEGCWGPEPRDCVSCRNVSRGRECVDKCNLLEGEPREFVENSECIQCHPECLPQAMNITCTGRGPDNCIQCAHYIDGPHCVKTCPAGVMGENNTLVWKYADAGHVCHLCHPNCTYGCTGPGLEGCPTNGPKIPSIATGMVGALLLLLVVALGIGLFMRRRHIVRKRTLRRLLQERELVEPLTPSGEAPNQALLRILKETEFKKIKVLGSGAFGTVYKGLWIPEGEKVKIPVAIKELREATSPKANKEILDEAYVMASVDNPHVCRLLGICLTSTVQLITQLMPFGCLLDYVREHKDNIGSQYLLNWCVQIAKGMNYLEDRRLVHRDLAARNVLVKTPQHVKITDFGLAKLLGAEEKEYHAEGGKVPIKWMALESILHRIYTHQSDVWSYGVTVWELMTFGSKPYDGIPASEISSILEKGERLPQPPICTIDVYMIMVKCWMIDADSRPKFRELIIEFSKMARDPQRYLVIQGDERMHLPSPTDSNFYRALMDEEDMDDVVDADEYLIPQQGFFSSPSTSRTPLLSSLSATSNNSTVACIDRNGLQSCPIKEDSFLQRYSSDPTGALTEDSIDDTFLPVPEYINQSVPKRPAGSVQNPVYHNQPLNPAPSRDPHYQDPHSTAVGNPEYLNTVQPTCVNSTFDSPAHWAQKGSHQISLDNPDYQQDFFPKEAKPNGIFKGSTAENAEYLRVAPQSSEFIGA
Assay [8] deals with Follistatin-related protein 3 (Homo sapiens) (UniProt O95633). Briefly: FSTL3 binders on small-molecule microarrays, primary screen, biochemical, small-molecule microarray, 635 nm fluorescence (AID 1105).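 Also: score merges emission near 667 nm and signal to noise per printed spot across three slides.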 To be noted: FSTL3 binding, higher = more signal.
Follistatin-related protein 3 (Homo sapiens), sequence (O95633 whole entry, looked up): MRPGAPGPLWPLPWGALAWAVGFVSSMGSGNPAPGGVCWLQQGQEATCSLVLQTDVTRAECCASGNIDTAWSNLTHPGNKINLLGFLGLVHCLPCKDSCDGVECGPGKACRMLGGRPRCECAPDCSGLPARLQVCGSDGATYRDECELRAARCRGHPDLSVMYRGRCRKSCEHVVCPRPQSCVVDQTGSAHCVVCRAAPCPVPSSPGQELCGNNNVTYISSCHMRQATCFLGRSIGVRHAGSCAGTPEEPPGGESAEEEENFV
Assay [9] concerns the target Dickkopf-related protein 1 (Homo sapiens) (UniProt O94907). Description: DKK1 binders on small-molecule microarrays, primary screen, biochemical, small-molecule microarray, 635 nm fluorescence scan (AID 1106).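 Also: score merges emission near 667 nm with signal to noise over three replicate slides.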 To be noted: DKK1 binding, higher = more signal.
Assay [10] has as its system Inhibin beta A chain (activin A). Description: INHBA (activin A) binders on microarrays, primary screen, biochemical, small-molecule microarray, 635 nm fluorescence scan (AID 1107).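 Also: mouse activin A protein probed at 4.33 µg/mL on printed slides; score merges bound-protein fluorescence near 667 nm with spot signal-to-noise.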 To be noted: small-molecule microarray binding, higher = more signal.

Structures are written as SMILES. The source made the active and inactive calls.

Dickkopf-related protein 1 (Homo sapiens), sequence (O94907 whole entry, looked up): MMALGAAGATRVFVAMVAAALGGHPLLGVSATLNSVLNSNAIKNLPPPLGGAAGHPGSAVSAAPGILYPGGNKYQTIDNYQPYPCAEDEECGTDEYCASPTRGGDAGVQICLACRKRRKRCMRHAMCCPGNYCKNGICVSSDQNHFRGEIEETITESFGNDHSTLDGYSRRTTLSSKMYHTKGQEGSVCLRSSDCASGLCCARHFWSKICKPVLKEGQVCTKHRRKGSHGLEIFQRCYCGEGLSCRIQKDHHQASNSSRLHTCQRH

On to `COCCCNC(=O)[C@@H]1c2ccccc2C(=O)N(Cc2ccccc2Cl)[C@H]1c1ccc(CO)cc1`, for which the composite z-score is 0.471 in assay [1]; 0.167 in [2]; 0.199 in assay [3]; 0.629 in [5]; 1.17 in [6]; 0.245 in [7]. The composite z-score in [8] was found to be 0.715; in [9], 0.412; in assay [10], 0.975. Besides, in assay [4], the z-score was 0.5 (inactive).
Turning to `CC(C)NC(=O)[C@@]1(C)c2ccccc2C(=O)N(Cc2cc(C(F)(F)F)cc(C(F)(F)F)c2)[C@H]1c1ccc(CO)cc1`, the composite z-score was 1.2 in [1]; 0.0251 in [2]; 1.17 in [3]; -0.609 in assay [5]; -0.589 in assay [6]; -0.584 in [7]. The composite z-score in assay [8] was -1.13; in assay [9] it was -0.788; in assay [10] it was -0.0259. The z-score in assay [4] is 0.207 (inactive).
Turning to `CN(C)CCCCCCNC(=O)[C@H]1C[C@H]2C(=O)N3CCC[C@H]3C(=O)N2[C@H]1c1ccc(O)cc1`, the composite z-score worked out at 1.42 in [1]; 0.11 in assay [2]; 0.0341 in assay [3]; 1.28 in assay [5]; 1.35 in assay [6]; 1.6 in assay [7]. The composite z-score was 1.44 in assay [8], 1.25 in [9] and 1.08 in assay [10]. Further, the z-score in assay [4] was -0.8 (inactive).
In the case of `O=C(OCc1ccccc1)C1=CCC2c3[nH]c4ccccc4c3C(=O)C1N2S(=O)(=O)c1ccccc1[N+](=O)[O-]` (stereo not given), the composite z-score in assay [1] is 1.42; in assay [2], 0.332; in assay [3], 0.381; in [5] it was 1.33; in [6] it was 1.32; in [7], 0.727. The results for the composite z-score in assay [8], in assay [9] and in assay [10] were 1.42, 0.109 and 0.618, respectively. Also, the z-score in [4] is -0.00197 (inactive).
Take `COC(=O)[C@@]1(Cc2ccccc2)N=C(c2ccc(OCCCO)cc2)O[C@H]1c1ccccc1`: the composite z-score in [1] was 1.65; in assay [2] it was 0.206; in [3], 0.893; in [5], 0.0071; in assay [6], 0.319; in [7], -1.08. Moreover, the composite z-score was -1.05 in [8], -0.862 in assay [9] and 0.599 in assay [10]. In addition, in assay [4], the z-score was 6.38 (inactive).
For the compound `COC(=O)[C@@]1(CCC(=O)OC(C)(C)C)N=C(c2ccc(OCCCO)cc2)O[C@H]1c1ccccc1N=[N+]=[N-]`, the composite z-score in assay [1] is 1.13; in assay [2], 0.255; in assay [3], 0.662; in [5] it was -0.113; in assay [6], -0.0727; in assay [7], -0.336. Further, the composite z-score in assay [8] was 0.542; in assay [9], 0.0186; in [10], 0.431. In assay [4], the z-score is 2.6 (inactive).
Consider `NCCCCCNC(=O)[C@@H]1C[C@@H]2C(=O)N[C@@H](Cc3ccccc3)C(=O)N2[C@@H]1c1ccc(O)cc1`, for which the composite z-score is 1.14 in assay [1]; -0.0335 in assay [2]; 0.475 in assay [3]; 1.11 in assay [5]; 1.17 in assay [6]; 0.632 in [7]. In addition, the composite z-score in [8] was determined as 1.37; in [9], 0.484; in assay [10], 0.609. The z-score in assay [4] is 1.31 (inactive).
`C=CCOC(=O)[C@H]1[C@@H]2C(=O)O[C@@H](c3ccccc3)[C@@H](c3ccccc3)N2[C@@H](c2ccc(OCCOC(=O)[C@H]3C[C@H]4C(=O)N[C@@H](CCCCNC(C)=O)C(=O)N4[C@H]3c3ccc(O)cc3)cc2)[C@]12C(=O)Nc1ccc(I)cc12`: the composite z-score in assay [1] is 1.33; in assay [2] it was -0.182; in assay [3], -0.717; in assay [5] it was 0.707; in [6] it was 1.11; in [7], 0.506. Moreover, the composite z-score in assay [8] amounted to 1.26; in assay [9] it was 0.667; in assay [10] it was 1.02. Moreover, in assay [4], the z-score is -0.0027 (inactive).
For `CN1C(=O)C2C=CC(C(O)c3ccc([N+](=O)[O-])cc3)N(N3CCCCC3)C2C1=O` (stereo not given), the composite z-score in [1] was 1.41; in [2], 0.193; in assay [3], 0.956; in assay [5], 0.941; in assay [6], 0.964; in assay [7], 0.4. In addition, the composite z-score is 0.832 in assay [8], -0.0607 in assay [9] and 1.23 in assay [10]. For the same compound, the z-score in assay [4] was 0.943 (inactive).
With `COCC(=C=CC[C@@H](O)c1cccc(OCCO)c1)C[C@@H](O)c1ccccn1`, the composite z-score is 0.976 in assay [1]; -0.193 in assay [2]; -0.355 in [3]; 0.751 in [5]; 0.175 in assay [6]; 0.101 in [7]. In addition, the results for the composite z-score in assay [8], in assay [9] and in [10] were 0.167, 0.307 and 0.565, respectively. Besides, the z-score in [4] was 0.758 (inactive).
Consider `C=CCOC(=O)[C@@H]1[C@H]2C(=O)O[C@H](c3ccccc3)[C@H](c3ccccc3)N2[C@H](c2ccc(OCCOC(=O)[C@@H]3C[C@@H]4C(=O)NCC(=O)N4[C@@H]3c3ccc(O)cc3)cc2)[C@@]12C(=O)Nc1ccc(I)cc12`, for which the composite z-score in assay [1] was 0.924; in assay [2], -0.485; in assay [3], -0.201; in assay [5], 0.912; in [6] it was 1.29; in assay [7] it was 0.715. In addition, the figures for the composite z-score in [8], in assay [9] and in [10] were 1.22, 0.82 and 0.0932, respectively. In addition, in [4], the z-score was -0.603 (inactive).
On to `COCCOC(=O)N1C(=O)[C@@]2(c3ccccc31)[C@H](c1ccc(O)cc1)N1[C@H](c3ccccc3)[C@H](c3ccccc3)OC(=O)[C@H]1[C@@H]2C(=O)Nc1nc2ccccc2s1`, for which the composite z-score in [1] was 1.39; in assay [2], -0.0358; in assay [3], -0.167; in [5], 0.724; in [6], 1.05; in [7] it was 0.252. Besides, the composite z-score came to 0.542 in assay [8], 0.39 in assay [9] and 0.0446 in [10]. Also, the z-score in [4] was -1.3 (inactive).
For the compound `CC(C)NC(=O)[C@@]1(c2ccc([N+](=O)[O-])cc2)CC(=O)N(C2CCCCC2)[C@@H]1c1ccc(CO)cc1I`, the composite z-score is 1.04 in assay [1]; 0.719 in assay [2]; 0.902 in assay [3]; -0.0505 in [5]; 0.406 in [6]; -0.527 in assay [7]. In addition, the composite z-score in [8] was -0.573; in assay [9] it was -0.566; in assay [10] it was -0.524. The z-score in [4] is 0.61 (inactive).
As to `O=C(NCCN1CCOCC1)C1N=C(c2ccc(OCCCO)cc2)N(c2ccccc2)O1` (stereo not given), the composite z-score in assay [1] worked out at 0.439; in [2], 0.273; in [3], 0.766; in assay [5] it was 1.56; in assay [6], 1.08; in assay [7], 0.837. The composite z-score in assay [8] was found to be 0.751; in assay [9], 0.915; in assay [10], 0.145. Further, the z-score in assay [4] was -0.764 (inactive).
Turning to `Cc1ccc([C@@H]2C[C@@H](Sc3ccccc3)[C@H](C(=O)O)CN2S(=O)(=O)c2ccc(C)cc2)cc1`, the composite z-score in assay [1] is 1.31; in assay [2] it was 0.055; in assay [3], 0.874; in assay [5] it was 1.37; in assay [6], 1.34; in [7] it was 0.271. In addition, the composite z-score in assay [8] was 0.968; in assay [9] it was -0.0594; in [10], 0.289. The z-score in assay [4] was -0.521 (inactive).
Turning to `COC(=O)C(CC#Cc1ccc2c(c1)[C@]1(C(=O)N2)[C@H](c2ccc(OCCO)cc2)N2[C@H](c3ccccc3)[C@H](c3ccccc3)OC(=O)[C@H]2[C@@H]1C(=O)Nc1nc2ccccc2s1)C(=O)OC`, the composite z-score in [1] was 0.842; in [2], -0.348; in [3], 0.0051; in assay [5], 1.03; in assay [6] it was 1.28; in assay [7], 0.313. Besides, the values for the composite z-score in assay [8], in [9] and in [10] were 1.09, 0.42 and 0.0864, respectively. Besides, the z-score in [4] was -0.0218 (inactive).
